39 compounds from the supplement of paper PMC11219838 can be followed below.

Values without a mark were called inactive.

This assay has as its system Caenorhabditis elegans L1 (N2). Nature of the assay: survival and reproduction score of C. elegans L1 (0: 0-10 living worms, 1: 11-20, 2: 21-50, 3: >50, 4: overgrown) (score 0-4); higher = more worms, less nematicidal, active = 1 or less; extreme values may be limits of the assay. Conditions: 60 µM; 6 days; temperature: 20 °C. The procedure, abridged: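 About 20 synchronized C. elegans N2 L1s were added per 96-well well with E. coli HB101 in liquid NGM, and compound was pinned to 60 µM final (0.6% v/v DMSO). Sealed plates were shaken at 200 rpm for 6 days at 20 °C. Survival and reproduction were scored under a dissection microscope as an ordinal score of living worms per well. The scale ran 0 (0–10 worms) to 4 (overgrown, starved), and two biological replicates were averaged.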
Take `CC(C)(Oc1ccc(Cl)cc1)c1nc(-c2ccncc2)no1`: the “survival and reproduction score” value was 0.5 (active). Take `Cc1cnnn1-c1ccc(-c2nc(-c3ccc(Cl)cc3)no2)cc1`: the “survival and reproduction score” value was 4. Under `Clc1ccc(SCc2nc(-c3cccnc3)no2)cc1` stands 2.5. Regarding `COc1nc(-c2ccc(C)cc2)ccc1-c1noc(-c2ccc(F)cc2)n1`, the “survival and reproduction score” value was 4. As for `Ic1ccc(CSc2nnc(-c3ccccc3)o2)cc1`, the “survival and reproduction score” value was 4. Turning to `COc1ccc(CSc2nnc(-c3ccc(Cl)cc3Cl)o2)cc1`, the “survival and reproduction score” value is 0 (active). For the compound `Cc1ccccc1OCc1nc(-c2ccc(F)cc2)no1`, the “survival and reproduction score” value is 4.

`Fc1ccc(-c2noc(-c3ccc(Br)cc3)n2)cc1`: the “survival and reproduction score” value is 0 (active). Under `O=C(NCCc1ccccc1)c1ccccc1-c1nc(-c2ccccc2Cl)no1` stands 4; under `Cc1ccccc1-c1noc(COc2ccccc2)n1`, 4; under `COc1nc(-c2ccccc2)ccc1-c1noc(-c2ccccc2C)n1`, 4.

Regarding `O=C(CSc1nnc(-c2ccncc2)o1)Nc1cccc(Cl)c1Cl`, the “survival and reproduction score” value was 4. `Cc1cccc(-c2noc(-c3ccc(Cl)cc3)n2)c1`: the “survival and reproduction score” value was 4.

With `FC(F)(F)c1cccc(-c2noc(-c3cccs3)n2)c1`, the “survival and reproduction score” value is 0 (active). On to `CN(C)C(=O)c1ccccc1-c1nc(-c2ccc(Cl)cc2)no1`, for which the “survival and reproduction score” value is 4. For the compound `Cc1ccc(NC(=O)CSc2nnc(-c3ccccc3)o2)cc1C`, the “survival and reproduction score” value is 4. Regarding `Clc1cccc(OCc2nc(-c3ccncc3)no2)c1`, the “survival and reproduction score” value is 3.5. Under `Cc1cccc(-c2noc(COc3ccc(C)cc3C)n2)c1` stands 4; under `Clc1cccc(-c2nc(-c3ccccc3Cl)no2)c1`, 4.

For `Fc1ccc(-c2noc(COc3ccccc3)n2)cc1`, the “survival and reproduction score” value is 3.5. Under `CCCOc1ccc(-c2nc(-c3ccncc3)no2)cc1` stands 0 (active); under `O=C(CSc1nnc(-c2ccc(Br)cc2)o1)Nc1cccc2ccccc12`, 4. Turning to `Cc1cc(Cl)ccc1OCc1nc(-c2ccccc2)no1`, the “survival and reproduction score” value was 4. In the case of `COc1ccccc1-c1noc(-c2ccccc2F)n1`, the “survival and reproduction score” value is 4.

For `Cc1ccccc1CSc1nnc(-c2ccco2)o1`, the “survival and reproduction score” value was 0 (active).

In the case of `O=C(Nc1ccccc1-c1nc(-c2cccnc2)no1)c1cc2ccccc2o1`, the “survival and reproduction score” value is 4. Regarding `Cc1ncc2c(c1-c1noc(-c3ccccc3)n1)CCC2`, the “survival and reproduction score” value is 4.

With `O=C(CSc1nnc(-c2ccccc2Cl)o1)c1ccc2c(c1)CCCC2`, the “survival and reproduction score” value is 4. `COc1ccc(Cl)cc1-c1nnc(SCC(=O)Nc2nccs2)o1`: the “survival and reproduction score” value is 4. Consider `Cc1ccc(-c2noc(COc3ccc(Cl)cc3)n2)cc1`, for which the “survival and reproduction score” value was 4. For `Cc1ccc(CSc2nnc(-c3ccco3)o2)cc1`, the “survival and reproduction score” value is 0 (active). On to `CCn1c(SCc2nc(-c3ccccc3)no2)nc2ccccc21`, for which the “survival and reproduction score” value is 4.

For `c1ccc(-c2noc(CSc3nc4ccccc4[nH]3)n2)cc1`, the “survival and reproduction score” value was 4. As to `COc1ccc(-c2nnc(SCC(=O)Nc3ccc(Cl)cc3Cl)o2)cc1`, the “survival and reproduction score” value is 2.

With `Cc1ccc(-c2noc(-c3cc(C)cc(C)c3)n2)cc1`, the “survival and reproduction score” value is 4. With `Cc1cc(C)cc(OCc2nc(-c3cc(C)nc4ccccc34)no2)c1`, the “survival and reproduction score” value is 4. Under `Clc1cccc(OCc2nc(-c3cccs3)no2)c1` stands 0 (active); under `Cn1cc(C(=O)CSc2nnc(-c3cccc(Cl)c3)o2)c2ccccc21`, 4; under `Cc1cc(OCc2nc(-c3ccccc3)no2)cc(C)c1Cl`, 4.
